This note sets out measurements from PubChem BioAssay (NCI).

Among the test systems are T-47D breast; BT-549 breast; MDA-MB-435 melanoma; SW-620 colon; MCF7 breast; HCT-116 colon; HCC-2998 colon; KM12 colon.
What all share (experiment): NCI-60 one-dose screen, 48 h (100 = growth as untreated, 0 = no growth, -100 = all killed)
Holding throughout (conditions): 10 µM unless noted

The panel holds about 83,000 compounds, 20% with a hit somewhere; the sample as a whole holds those more often.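 For each line, cells grew in 96-well plates with the test compound present at a single concentration for 48 hours.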 A number with no mark means an inactive call. The source made the active and inactive calls. How the source made its calls: active means growth percent below 10; inactive means the rest.

`CCOP(=O)(OCC)OC[C@]12CCC(C)(C)C[C@H]1C1=CC[C@@H]3[C@@]4(C)CC[C@H](OP(=O)(OCC)OCC)C(C)(C)[C@@H]4CC[C@@]3(C)[C@]1(C)CC2`: the growth with T-47D breast is 26.2%; in the assay on BT-549 breast it was 54.1%; in the assay on MDA-MB-435 melanoma it was 62.1%; in the assay on SW-620 colon, 68.4%; in the assay with MCF7 breast, 28.1%; in the assay on HCT-116 colon, 18.5%. The growth was 73.1% in the assay on HCC-2998 colon and 63.9% with KM12 colon.
With `C=C(C)[C@@H]1CC[C@]2(COCCCNCCCN)CC[C@]3(C)[C@H](CC[C@@H]4[C@@]5(C)CC[C@H](O)C(C)(C)[C@@H]5CC[C@]43C)[C@@H]12`, the growth in the assay on T-47D breast is -53.3% (active); with BT-549 breast it was -77.4% (active); in the assay on MDA-MB-435 melanoma it was -95.8% (active); in the assay on SW-620 colon, -68.1% (active); with MCF7 breast, -75.4% (active); in the assay with HCT-116 colon, -86.5% (active). Further, the figures for the growth in the assay with HCC-2998 colon and in the assay on KM12 colon were -71.5% (active) and -65.4% (active), respectively.
Turning to `COc1ccc(/C(=N\N=C(N)N)c2ccc(Cl)cc2)cc1OC`, the growth in the assay with T-47D breast was 68%; in the assay on BT-549 breast, 81.2%; in the assay on MDA-MB-435 melanoma it was 58%; with SW-620 colon it was 73.6%; in the assay on MCF7 breast, 54.5%; with HCT-116 colon, 34.8%. In addition, the growth in the assay on HCC-2998 colon is 69.8%; in the assay with KM12 colon, 61.5%.
With `CN1CCN(Cc2ccc(NC(=O)c3cncc(C#Cc4cnc5ccc(OC6CCOCC6)nn45)c3)cc2C(F)(F)F)CC1`, the growth in the assay on T-47D breast was -56.1% (active); with BT-549 breast, -82.7% (active); in the assay on MDA-MB-435 melanoma, -81.6% (active); in the assay with SW-620 colon, -18.2% (active); with MCF7 breast, -67.1% (active); in the assay on HCT-116 colon it was -89.5% (active). Moreover, the growth in the assay with HCC-2998 colon and in the assay with KM12 colon was -68.5% (active) throughout.
On to `O=C(CCCCCCNC(=O)C(O)(O)C(F)(F)F)Nc1ccc(Br)cc1`, for which the growth is 8.06% (active) in the assay on T-47D breast; 19.5% in the assay with BT-549 breast; 6.63% (active) with MDA-MB-435 melanoma; 3.78% (active) with SW-620 colon; 13.7% in the assay on MCF7 breast; -6.77% (active) in the assay with HCT-116 colon. Moreover, the growth in the assay with HCC-2998 colon was 1.89% (active); in the assay on KM12 colon, 14.1%.
As for `COC(=O)c1cccc(NC2=C(Cl)C(=O)C(C)=C(C)C2=O)c1`, the growth with T-47D breast was -18.1% (active); in the assay on BT-549 breast it was 96.2%; with MDA-MB-435 melanoma, 104%; with SW-620 colon, 103%; in the assay with MCF7 breast it was 82%; in the assay on HCT-116 colon, 70.1%. In addition, the growth in the assay on HCC-2998 colon was 98.2%; in the assay with KM12 colon it was 49.2%.
In the case of `COc1ccccc1Cn1cc(C#N)c(N)c1C(=O)c1ccc(Br)cc1`, the growth in the assay with T-47D breast was 74.1%; in the assay with BT-549 breast it was 103%; in the assay on MDA-MB-435 melanoma, 94.4%; in the assay on SW-620 colon it was 100%; in the assay on MCF7 breast, 91.5%; with HCT-116 colon, 93.9%. The growth is 103% in the assay with HCC-2998 colon and 96.5% in the assay on KM12 colon.
As to `Brc1ccc2[nH]cc(-c3nn4cc(-c5nccs5)nc4s3)c2c1`, the growth is 29.7% with T-47D breast; 62.6% in the assay with BT-549 breast; 12.9% with MDA-MB-435 melanoma; 25.2% with SW-620 colon; 33.9% in the assay on MCF7 breast; -81.7% (active) in the assay with HCT-116 colon. Further, the growth in the assay with HCC-2998 colon was 36.7%; in the assay with KM12 colon, 21%.
On to `CC(C)(C)OC(=O)Nc1ccc(-c2cccc(Oc3ccc4nnc(Cl)n4n3)c2)cc1`, for which the growth in the assay on T-47D breast is 59.3%; with BT-549 breast it was 58.8%; with MDA-MB-435 melanoma it was 83.7%; with SW-620 colon it was 97.3%; in the assay with MCF7 breast, 74.8%; in the assay on HCT-116 colon it was 43.9%. Also, the growth in the assay with HCC-2998 colon was 109%; in the assay on KM12 colon, 88.2%.
Take `COc1ccc2c(c1)c(/C=N/Nc1ccnc3cc(Cl)ccc13)cn2C`: the growth is -64.1% (active) in the assay on T-47D breast; -76.9% (active) in the assay on BT-549 breast; -92.9% (active) in the assay on MDA-MB-435 melanoma; -76.6% (active) in the assay with SW-620 colon; -80.2% (active) with MCF7 breast; -82.3% (active) in the assay on HCT-116 colon. For the same molecule, the figures for the growth in the assay with HCC-2998 colon and in the assay on KM12 colon were -86.3% (active) and -78.1% (active), respectively.
In the case of `CC[C@]12C=CCN3CC[C@]4(C(=C(C(=O)OC)C1)Nc1cc5c(cc14)[C@@H]1[C@H](O5)[C@@H](O)[C@@]4(CC)CC(C(=O)OC)=C5Nc6cc(O)ccc6[C@@]56CCN1C46)C32` (some centres undefined), the growth in the assay with T-47D breast was 6.91% (active); in the assay with BT-549 breast, 18.8%; in the assay with MDA-MB-435 melanoma it was -38.2% (active); in the assay with SW-620 colon it was 2.78% (active); with MCF7 breast it was 3.26% (active); with HCT-116 colon it was -70.5% (active). Further, the figures for the growth with HCC-2998 colon and in the assay with KM12 colon were -64.8% (active) and -30.2% (active), respectively.
In the case of `O=C(CCCCCCNC(=O)C(O)(O)C(F)(F)F)Nc1ncc(-c2ccccc2)s1`, the growth is 8.47% (active) with T-47D breast; -9.98% (active) in the assay on BT-549 breast; 0.873% (active) in the assay on MDA-MB-435 melanoma; 0.575% (active) in the assay on SW-620 colon; 11.7% in the assay with MCF7 breast; 2.27% (active) in the assay with HCT-116 colon. Also, the growth is -46.1% (active) in the assay on HCC-2998 colon and -28.7% (active) in the assay with KM12 colon.
On to `Cn1cc(-c2cc3ncnc(Nc4ccc(CC(=O)Nc5nc(C(C)(C)C)cs5)cc4)c3s2)cn1`, for which the growth was 3.67% (active) with T-47D breast; 61.3% in the assay with BT-549 breast; 54.6% in the assay with MDA-MB-435 melanoma; 53.8% in the assay on SW-620 colon; 41.8% in the assay with MCF7 breast; 39% in the assay with HCT-116 colon. The growth in the assay on HCC-2998 colon is 74.6%; in the assay on KM12 colon, 13.2%.
